Measurements published in PubChem BioAssay (EPA / NIEHS).
Activity calls are given as the source filed them. The calls were made as follows: active = hit-call score of the fitted dose curve at least 0.9, where 1 is the maximum; inactive = score below 0.9.

Experiments:
[1] = read-out: Transforming growth factor beta 1 (TGFb1), TGFB1 (gene 7040); experiment: BSK_KF3CT_TGFb1: BioMAP Diversity Plus: KF3CT Assay for Transforming growth factor beta 1 (TGFb1) Biomarker Activity (AID 2283072); details: primary human keratinocytes with fibroblasts; actives raise or lower the signal
Outline: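 KF3CT co-culture (keratinocytes + fibroblasts), 24 h exposure → TGF-b1 ELISA → bidirectional fit, DMSO = baseline. Parallel SRB total-protein staining (0.1% SRB, 10% TCA fixation, 560 nm) for cytotoxicity.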

[2] = read-out: C-C motif chemokine 2 (Homo sapiens) (UniProt P13500); experiment: BSK_KF3CT_MCP1: BioMAP Diversity Plus: KF3CT Assay for Monocyte Chemoattractant Protein 1 (MCP1/CCL2) Biomarker Activity (AID 2283073); details: primary human keratinocytes with fibroblasts; actives raise or lower the signal
Outline: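 ELISA read-out of MCP-1, 24 h post-dose, in primary human skin keratinocytes co-cultured with fibroblasts. Parallel SRB staining monitors cytotoxicity; changes fitted both directions relative to DMSO.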

[3] = read-out: Matrix Metallopeptidase 9 (MMP9), MMP9 (gene 4318); experiment: BSK_KF3CT_MMP9: BioMAP Diversity Plus: KF3CT Assay for Matrix Metallopeptidase 9 (MMP9) Biomarker Activity (AID 2283074); details: primary human keratinocytes with fibroblasts; actives raise or lower the signal
Outline: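 Values come from bidirectional fitting relative to DMSO of MMP-9 levels, which were measured by ELISA. Measurements were taken 24 h after chemical dosing of a keratinocyte and foreskin fibroblast co-culture.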

[4] = read-out: urokinase plasminogen activator (uPA), PLAU (gene 5328); experiment: BSK_KF3CT_uPA: BioMAP Diversity Plus: KF3CT Assay for urokinase plasminogen activator (uPA) Biomarker Activity (AID 2283075); details: primary human keratinocytes with fibroblasts; actives raise or lower the signal
Outline: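 Values derive from bidirectional fitting against DMSO controls. Keratinocyte/foreskin fibroblast co-cultures received chemical; 24 h later uPA was detected by ELISA, with SRB total-protein staining in parallel wells for overt cytotoxicity.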

CD40, CD40 (gene 958) [5] = experiment: BSK_LPS_CD40: BioMAP Diversity Plus: LPS Assay for CD40 Biomarker Activity (AID 2283076); details: primary human HUVEC with PBMC; actives raise or lower the signal
Outline: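 In the LPS system of human endothelial cells with peripheral blood mononuclear cells, CD40 levels were read by ELISA 24 h post-treatment. Signal changes in either direction were fitted against the DMSO baseline, with parallel SRB protein staining.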

[6] = read-out: E-selectin (Homo sapiens) (UniProt P16581); experiment: BSK_LPS_Eselectin: BioMAP Diversity Plus: LPS Assay for Eselectin Biomarker Activity (AID 2283077); details: primary human HUVEC with PBMC; actives raise or lower the signal
Outline: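 E-selectin ELISA on LPS-stimulated endothelial cell/PBMC co-cultures, read 24 h post-treatment; gains and losses fitted against DMSO. Parallel SRB staining (0.1% SRB after 10% TCA fixation, 560 nm) flags overt cytotoxicity.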

[7] = read-out: Interleukin-8 (IL8), CXCL8 (gene 3576); experiment: BSK_LPS_IL8: BioMAP Diversity Plus: LPS Assay for Interleukin-8 (IL8) Biomarker Activity (AID 2283078); details: primary human HUVEC with PBMC; actives raise or lower the signal
Outline: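 ELISA read-out of IL-8 after 24 h chemical treatment of LPS-activated endothelial/PBMC human primary co-cultures. Changes either up or down relative to DMSO; overt cytotoxicity checked by sulforhodamine B staining in parallel wells.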

[8] = read-out: Monocyte Chemoattractant Protein-1 (MCP1), CCL2 (gene 6347); experiment: BSK_LPS_MCP1: BioMAP Diversity Plus: LPS Assay for Monocyte Chemoattractant Protein-1 (MCP1) Biomarker Activity (AID 2283081); details: primary human HUVEC with PBMC; actives raise or lower the signal
Outline: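 Secreted MCP-1 read by ELISA at 24 h post-dosing in an LPS-activated co-culture of endothelial cells with peripheral blood mononuclear cells. Fits run in both directions, DMSO as baseline; parallel SRB staining tracks overt cytotoxicity.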

[9] = BSK_LPS_PGE2: BioMAP Diversity Plus: LPS Assay for Prostaglandin E2 (PGE2) Biomarker Activity (AID 2283082); details: primary human HUVEC with PBMC; actives raise or lower the signal;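 as to AC50: secreted prostaglandin E2 measured by ELISA in LPS-stimulated co-culture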
Outline: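 Compounds were added to the LPS co-culture of endothelium and PBMC, and PGE2 was measured by ELISA after 24 h. Responses in either direction were fitted with DMSO as baseline.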

[10] = read-out: Macrophage colony-stimulating factor (MCSF), CSF1 (gene 1435); experiment: BSK_LPS_MCSF: BioMAP Diversity Plus: LPS Assay for Macrophage colony-stimulating factor (MCSF) Biomarker Activity (AID 2283083); details: primary human HUVEC with PBMC; actives raise or lower the signal
Outline: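 Bidirectional fitting against DMSO was applied to M-CSF levels read by ELISA at 24 h post-dose. The system pairs human umbilical vein endothelium with peripheral blood mononuclear cells; parallel SRB staining tracked cytotoxicity.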

[11] = read-out: Tissue Factor, F3 (gene 2152); experiment: BSK_LPS_TissueFactor: BioMAP Diversity Plus: LPS Assay for Tissue Factor Biomarker Activity (AID 2283084); details: primary human HUVEC with PBMC; actives raise or lower the signal
Outline: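 Compound was added to an endothelial cell/PBMC co-culture, and after 24 h tissue factor (CD142) was read by ELISA. Gain or loss of signal was fitted against a DMSO baseline, and parallel SRB staining (560 nm) tracked overt cytotoxicity.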

[12] = read-out: Tumor necrosis factor (Homo sapiens) (UniProt P01375); experiment: BSK_LPS_TNFa: BioMAP Diversity Plus: LPS Assay for Tumour Necrosis Factor alpha (TNFa) Biomarker Activity (AID 2283085); details: primary human HUVEC with PBMC; actives raise or lower the signal;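 as to AC50: TNFa protein level quantified by ELISA in the co-culture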
Outline: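 Cells (umbilical vein endothelium plus peripheral blood mononuclear cells) were dosed with chemical, incubated 24 h, then TNFa was quantified by ELISA; values derive from bidirectional fitting with DMSO as baseline.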

[13] = read-out: Vascular cell adhesion molecule 1 (VCAM1), VCAM1 (gene 7412); experiment: BSK_LPS_VCAM1: BioMAP Diversity Plus: LPS Assay for Vascular cell adhesion molecule 1 (VCAM1) Biomarker Activity (AID 2283086); details: primary human HUVEC with PBMC; actives raise or lower the signal
Outline: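 Cells are dosed in an LPS-stimulated endothelial/mononuclear co-culture and, after 24 h, VCAM-1 is quantified by ELISA. Activity in either direction is fitted relative to the DMSO negative control.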

CD38, CD38 (gene 952) = experiment: BSK_SAg_CD38: BioMAP Diversity Plus: SAg Assay for CD38 Biomarker Activity (AID 2283087); details: primary human HUVEC with PBMC; actives raise or lower the signal
Outline: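 CD38 quantified by ELISA (fluorescence) in a superantigen-activated endothelial cell–PBMC co-culture at 24 h post-dose. Activity fitted in both directions relative to DMSO; parallel SRB and Alamar Blue cytotoxicity read-outs.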

CD40, CD40 (gene 958) [14] = experiment: BSK_SAg_CD40: BioMAP Diversity Plus: SAg Assay for CD40 Biomarker Activity (AID 2283088); details: primary human HUVEC with PBMC; actives raise or lower the signal
Outline: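 CD40 is measured by fluorescence ELISA in an endothelial/PBMC primary human co-culture at 24 h post-dose. Fitting is bidirectional, DMSO baseline. Parallel SRB staining (560 nm) flags cytotoxicity.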

CD69, CD69 (gene 969) = experiment: BSK_SAg_CD69: BioMAP Diversity Plus: SAg Assay for CD69 Biomarker Activity (AID 2283089); details: primary human HUVEC with PBMC; actives raise or lower the signal;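 as to AC50: cell surface CD69 protein quantified by ELISA with fluorescence detection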
Outline: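 ELISA, fluorescence read-out: CD69 on human umbilical vein endothelial cell + PBMC co-culture, 24 h post-dosing. Gain or loss of signal fitted bidirectionally against DMSO baseline.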

[15] = read-out: Monocyte Chemoattractant Protein-1 (MCP1), CCL2 (gene 6347); experiment: BSK_SAg_MCP1: BioMAP Diversity Plus: SAg Assay for Monocyte Chemoattractant Protein-1 (MCP1) Biomarker Activity (AID 2283090); details: primary human HUVEC with PBMC; actives raise or lower the signal
Outline: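 Values derive from bidirectional fitting of ELISA-measured MCP1 against DMSO controls. Readings were taken 24 h after dosing human vascular endothelial cells co-cultured with peripheral blood mononuclear cells under superantigen stimulation.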

[16] = read-out: E-selectin (Homo sapiens) (UniProt P16581); experiment: BSK_SAg_Eselectin: BioMAP Diversity Plus: SAg Assay for Eselectin Biomarker Activity (AID 2283091); details: primary human HUVEC with PBMC; actives raise or lower the signal
Outline: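 Cell-surface E-selectin is read by ELISA at 24 h in the SAg co-culture of HUVEC and PBMC. Curves are fitted in both directions relative to DMSO. Parallel SRB total-protein staining tracks overt toxicity.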

[17] = read-out: Interleukin-1 alpha (IL1a), IL1A (gene 3552); experiment: BSK_LPS_IL1a: BioMAP Diversity Plus: LPS Assay for Interleukin-1 alpha (IL1a) Biomarker Activity (AID 2283080); details: primary human HUVEC with PBMC; actives raise or lower the signal
Outline: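 Readout is IL-1a level by ELISA, 24 h post-dose, fitted as gain or loss relative to DMSO. System: LPS-activated human primary co-culture of vascular endothelium and peripheral blood mononuclear cells, with parallel SRB total-protein cytotoxicity.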

Measured: AC50

Tumor necrosis factor (Homo sapiens), sequence (P01375 whole entry, looked up): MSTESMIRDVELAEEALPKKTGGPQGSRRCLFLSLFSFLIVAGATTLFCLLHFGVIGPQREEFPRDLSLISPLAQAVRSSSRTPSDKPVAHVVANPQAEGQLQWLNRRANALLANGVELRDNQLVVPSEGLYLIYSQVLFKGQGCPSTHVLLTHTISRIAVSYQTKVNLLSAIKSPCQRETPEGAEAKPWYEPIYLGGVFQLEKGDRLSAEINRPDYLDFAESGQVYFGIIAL
E-selectin (Homo sapiens), sequence (P16581 whole entry, looked up): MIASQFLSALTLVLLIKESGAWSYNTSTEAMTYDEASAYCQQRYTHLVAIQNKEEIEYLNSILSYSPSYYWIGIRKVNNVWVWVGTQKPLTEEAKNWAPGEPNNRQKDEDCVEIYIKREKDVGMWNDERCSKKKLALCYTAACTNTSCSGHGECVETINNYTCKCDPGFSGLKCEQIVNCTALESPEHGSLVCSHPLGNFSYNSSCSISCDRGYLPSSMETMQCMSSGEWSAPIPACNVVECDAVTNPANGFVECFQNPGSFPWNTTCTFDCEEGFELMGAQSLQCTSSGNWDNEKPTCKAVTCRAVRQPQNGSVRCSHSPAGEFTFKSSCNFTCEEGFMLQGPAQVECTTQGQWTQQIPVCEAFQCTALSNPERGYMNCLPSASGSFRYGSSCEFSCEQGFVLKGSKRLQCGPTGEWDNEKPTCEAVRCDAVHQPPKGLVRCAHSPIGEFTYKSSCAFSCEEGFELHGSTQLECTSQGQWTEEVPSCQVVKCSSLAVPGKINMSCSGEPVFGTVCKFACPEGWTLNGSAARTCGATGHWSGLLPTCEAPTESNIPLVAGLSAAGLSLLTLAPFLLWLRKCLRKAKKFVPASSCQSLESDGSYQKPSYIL

CCCCOCCOCCOCc1cc2c(cc1CCC)OCO2
active: CD40, CD40 (gene 958) [5] 20 µM | [7] 13.3 µM | [12] 25.3 µM
not listed: [17]
inactive: all other assays above

COCCO
not listed: [2]
inactive: all other assays above

CC(=O)S[C@@H]1CC2=CC(=O)CC[C@]2(C)[C@H]2CC[C@@]3(C)[C@@H](CC[C@@]34CCC(=O)O4)[C@H]12
active: CD40, CD40 (gene 958) [5] 25 µM | [6] 22.5 µM | [7] 15.9 µM | [9] 15.6 µM | [10] 22 µM | [11] 20 µM | [12] 13.9 µM | [13] 29.7 µM | CD38, CD38 (gene 952) 19.3 µM | CD40, CD40 (gene 958) [14] 20 µM | CD69, CD69 (gene 969) 13.9 µM | [15] 17.2 µM | [16] 14.9 µM
inactive: [1] | [2] | [3] | [4]
